A selection: hits, their analogues and other compounds. The true share with any hit is near 3.2%.
AmpC inh detg – blocks E. coli AmpC beta-lactamase in detergent assay; P00811; AmpC hydrolysis of nitrocefin, absorbance 480 nm, 0.01% Triton; Potency, µM (doses to about 114 µM), actives largely listed as inhibitors; hit rate 0.041% among 370,000; also: nearly all actives have a fitted effect of over 25% in size
Target sequence (P00811 whole entry, looked up): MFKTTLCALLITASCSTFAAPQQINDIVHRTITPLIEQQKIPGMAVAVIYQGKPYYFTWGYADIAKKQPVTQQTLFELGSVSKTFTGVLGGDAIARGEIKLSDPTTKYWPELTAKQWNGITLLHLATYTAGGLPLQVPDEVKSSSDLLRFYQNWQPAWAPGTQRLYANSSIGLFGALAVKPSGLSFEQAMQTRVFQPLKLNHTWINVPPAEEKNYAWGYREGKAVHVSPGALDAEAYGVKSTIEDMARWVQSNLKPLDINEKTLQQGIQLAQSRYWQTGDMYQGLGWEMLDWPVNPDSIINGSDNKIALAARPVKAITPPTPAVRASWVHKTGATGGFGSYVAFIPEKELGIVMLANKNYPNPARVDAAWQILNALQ
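AmpC (5.3 nM in the dispensed reagent) in 20 mM phosphate pH 7.0 with 0.01% (detergent screen) or 0.0001% Triton X-100 was preincubated with compounds for 15 min at room temperature. Nitrocefin was then added from an 800 uM solution, and hydrolysis was followed at 480 nm.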
RE007 growth inh – less growth of the S. pombe RE007 Vpr strain; Potency, µM (top dose mostly 92.2 µM), most hits filed as inhibitors; S. pombe RE007 Vpr strain, BacTiter-Glo ATP luminescence, 24 h; AID 651644; hit rate 0.21% among 360,000; active = well fitted falling curve with a large enough effect; inconclusive = small, poorly fitted or top-dose-only effect; inactive = no such curve, though single readings can be large or run the other way; also: nearly all actives have a fitted effect of over 50% in size
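Fission yeast RE007 carrying one integrated HIV-1 vpr copy, seeded at OD 0.01 in PMG+AL medium with 23 nL pinned compound. Grown 24 h at 30 degrees; viability read by BacTiter-Glo luminescence after 5 min.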
AMA1-RON2 inh – disrupts binding of P. falciparum AMA1 to RON2; hit rate 0.2% among 360,000; AlphaScreen AMA1-biotinylated RON2 peptide binding; Potency, µM (doses to about 58.2 µM), usual class: inhibitors; also: nearly all actives have a fitted effect of over 45% in size
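AMA1 (3D7) with his tag at 25 nM final met compounds first, then biotinylated RON2 peptide at 25 nM; detection used donor plus acceptor beads, 10 µg/mL apiece, read by AlphaScreen after 30 min at room temperature.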
Sm TGR block – inhibitors of Schistosoma mansoni thioredoxin glutathione reductase. Q962Y6. purified TGR, DTNB reduction, TNB absorbance 405 nm. Potency, µM (doses to about 114 µM), most hits filed as inhibitors. hit rate 3% among 360,000; also: nearly all actives have a fitted effect of over 60% in size
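TGR 20 nM + NADPH 100 uM (dispensed conc.), cpd preinc 15 min RT; start with NADPH (500 uM addition) then DTNB (15 mM addition). Kinetic TNB absorbance, 405 nm filter. Four-parameter Hill fit across titration.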
AmpC no deterg – inhibitors of E. coli AmpC beta-lactamase without detergent. P00811. AmpC nitrocefin hydrolysis, absorbance 480 nm, 0.0001% Triton. Potency, µM (highest dose often 57.1 µM), usual class: inhibitors. hit rate 0.52% among 330,000; also: nearly all actives have a fitted effect of over 20% in size
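20 mM phosphate pH 7.0 + 0.01% (detergent screen) or 0.0001% Triton X-100; 5.3 nM AmpC reagent; cpd preinc 15 min RT; nitrocefin (800 uM stock) to start; A480 q20 s × 4 min; Activity was normalised to no-enzyme and no-compound control wells.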
A number is an active result; i = inactive; ? = inconclusive; nt = no result shown; [ ] = remark or other dose. Unless noted, calls follow the shape of the dose curve; as a rule, active = well fitted curve in the direction sought with a large enough effect; inconclusive = small, poorly fitted or top-dose-only effect, or another doubt; inactive = no such curve, though single readings can be large; an effect the other way counts as inactive or inconclusive.

SMILES	AmpC inh detg	RE007 growth inh	AMA1-RON2 inh	Sm TGR block	AmpC no deterg
COC(=O)/C(C(C)=O)=C(\C=C\N(C)C)N(C)C	i	i	i	i	i
O=C(NCCSCc1cccc(Cl)c1)C1CCN(S(=O)(=O)Cc2ccccc2)CC1	i	nt	nt	i	nt
CC1CCCN(c2ccc(C(=O)NCC3CCCO3)cn2)C1 (stereo unspecified)	i	i	i	i	0.199µM
CC(C)Oc1ccc(C2C(C#N)=C(N)Oc3c2oc(CO)cc3=O)cc1 (stereo unspecified)	i	i	i	i	i
O=C(Nc1nc(-c2ccco2)c(-c2ccco2)s1)c1cnccn1	i	i	i	14µM	i
COC(=O)c1sccc1S(=O)(=O)N(CC(=O)Nc1cc(C)ccc1C)c1ccc(C)c(C)c1	i	nt	nt	i	nt
Cn1c(/C(C#N)=C/c2cccc(O)c2)nc2ccccc21	i	i	i	nt	i
COc1ccc(C(=O)OCC#CCSc2nnc(-c3cccc4ccccc34)o2)cc1	i	nt	nt	i	i
CCc1cccc(NC(=O)c2cc3c(=O)[nH]c4ccccc4c3n2C)c1	i	nt	nt	i	nt
Cc1cc(-c2csc(NC(=O)C3=COCCO3)n2)c(C)n1C	i	i	i	i	i
Oc1c(CN2CCN(c3ccccc3)CC2)cc(Br)c2cccnc12	?	i	i	40µM	i
CN(C)S(=O)(=O)c1cccc(NC(=S)N/N=C/c2ccc(O)c(O)c2O)c1	i	i	i	10µM	?
O=C(c1ccc(F)cc1)N1CCN(CCc2ccncc2)CC1	i	nt	nt	39.8µM	nt
O=C(O)Cc1ccc(NC(=S)Nc2cccc(Cl)c2Cl)cc1	i	i	i[2.32 µM]	?	i
C=CCNc1nnc(SC2CC(=O)N(c3ccc(OCCC)cc3)C2=O)s1 (stereo unspecified)	i	11µM	i	4µM	i
CCN(CC)CCCNC(=O)c1cc2c(Cl)nc3ccccc3c2s1	i	i	i	i	i
CCOc1cc(C(=O)NC(=S)Nc2cccnc2)cc(OCC)c1OCC	i	i	i	50µM	i
Cc1ccc2occ(CN3CCN(c4ccccc4)CC3)c(=O)c2c1	?	i	i	25.1µM	i
O=C(CSc1nc2c([nH]c3ccccc32)c(=O)n1-c1ccc(Cl)cc1)NCC1CCCO1 (stereo unspecified)	i	nt	nt	i	nt
Oc1ccc(COC2CCN(Cc3ccccc3)C2)c2cccnc12 (stereo unspecified)	?	nt	nt	45µM	i
CCS(=O)(=O)C1=NN2C(=N)/C(=C\c3ccc(OS(=O)(=O)c4ccccc4)cc3)C(=O)N=C2S1	i	i	i	45µM	i
COCCCn1c(C)cc(C(=O)CN2c3cccc4cccc(c34)S2(=O)=O)c1C	i	i	i	22.4µM	i
CCOP(=O)(Cc1ccc(C(C)(C)CC(C)=O)o1)OCC	i	i	i	16µM	i
O=C(c1cccs1)c1cn(CCOc2ccccc2Cl)c2ccccc12	i	nt	nt	i	nt
COc1ccccc1NC(=O)Nc1nc(CC(=O)Nc2ccc(N(C)C)cc2)cs1	?	i	18µM	i	i
SMILES	AmpC inh detg	RE007 growth inh	AMA1-RON2 inh	Sm TGR block	AmpC no deterg
CCOC(=O)c1ccc(N2C(=O)CC(SCC(N)C(=O)OCC)C2=O)cc1 (stereo unspecified)	i	i	i	14µM	i
Cc1cc(O)c(C(c2ccccc2)N2CCN(c3ccc(F)cc3)CC2)c(=O)n1Cc1ccco1 (stereo unspecified)	i	nt	nt	3.55µM	nt
Cc1ccc(S(=O)(=O)CCC(=O)Nc2ccc(Br)cc2C)cc1	i	nt	nt	i	nt
O=C(CSc1nc(O)cc(=O)n1-c1ccccc1)Nc1ccccn1	i	i	i	i	11µM
CCOc1ccc(-c2nc(S(=O)(=O)c3ccccc3)c(N3CCOCC3)o2)cc1	i	i	i	nt	i
Brc1cc2c(cc1CN1CCN(c3ccccc3)CC1)OCCO2	i	i	7.9µM	i	i
CCSc1nnc(N2C(=O)C(O)=C(C(=O)c3ccco3)C2c2cccc(OC)c2)s1 (stereo unspecified)	i	i	i	?	i
CC(NC(=O)Cc1ccc(NC(=O)N2CCCCc3ccccc32)cc1)c1ccccc1 (stereo unspecified)	i	nt	nt	i	nt
Cc1ccc(NC(=O)Nc2nnc(N(C)Cc3ccccc3)s2)cc1	i	nt	nt	i	nt
CC(C)CCNC(=O)Cn1cc2c(n1)CCCCC2	?	i	i	i	45µM
CCn1c(=O)cc(OCC(=O)N2CCN(c3ccccc3OC)CC2)c2ccccc21	i	nt	nt	i	nt
COc1ccc(CC(=O)N2CCc3cc(OC)c(OC)cc3C2COc2ccc3c(C)cc(=O)oc3c2)cc1OC (stereo unspecified)	i	nt	nt	i	nt
COc1cc(CNC(=O)C2CCCCN2S(=O)(=O)c2ccc(F)cc2)cc(OC)c1OC (stereo unspecified)	i	nt	nt	i	nt
N#C/C(=C/c1ccc(F)cc1)S(=O)(=O)c1ccccc1	i	i	i	i	i
O=[N+]([O-])c1cc(CN(CCO)CCO)ccc1O	i	i	i	?	i
Cc1nc(NC(=O)c2ccccc2)sc1-c1csc(Nc2cccc(F)c2)n1	i	nt	nt	i	15.8µM
CC(C)C(=O)Nc1ccccc1N1CCN(S(C)(=O)=O)CC1	i	i	?	i	0.28µM
CC(C)CNC(=O)C1CCN(c2ccc(S(=O)(=O)N3CCOCC3)cc2[N+](=O)[O-])CC1	i	i	i	i	i
COc1ccc(Cl)cc1NC(=S)NCc1cccnc1	i	i	i	13µM	i
Fc1ccc(C(Nc2ccccn2)c2c[nH]c3ccccc23)cc1 (stereo unspecified)	i	i	i	2.8µM	i
COC(=O)c1ccc(OCC2c3cc(OC)c(OC)cc3CCN2C(=O)Cc2ccccc2)cc1 (stereo unspecified)	i	nt	nt	i	nt
Oc1c(C=Nc2ccccc2Cl)[nH]c2ccccc12	i	i	i	50.1µM	i
CCc1ccccc1NC(=O)CSc1nncn2c1cc1oc(C)cc12	i	nt	nt	i	nt
Cc1ccc(Cl)cc1NC(=O)C1CC(=O)Nc2ncnn21 (stereo unspecified)	i	i	i	i	i
COc1cc(NC(=O)c2ccno2)cc(C(=O)Nc2cccc(C(F)(F)F)c2)c1	i	i	i	i	i
COc1ccc2c(c1)c1c(c(=O)n(Cc3ccccc3)c(=O)n1Cc1ccc(C)cc1)n2C	i	nt	nt	i	nt
